DAX1 inh-1 – DAX1 (NR0B1) inhibitors on StAR promoter, primary screen, cell-based, luminescence, SF-1 (NR5A1), full-length DAX-1; HEK293T StAR-luciferase reporter, SF-1/DAX-1 repression relief; 370,000 compounds, 1.1% hits; AID 652010, 2013; inhibition, % at 6.8 µM;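 active means inhibition above the mean over all tested compounds plus 3 SD, cut at about 3.6% in these data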;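 further: 0% = DAX-1 cells with DMSO and 100% = cells lacking DAX-1 with DMSO; higher inhibition means more luminescence from relief of DAX-1 repression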
ssDAF12 agonist – S. stercoralis DAF-12 nuclear receptor activators, primary screen, cell-based, luminescence, HEK293, GRIP1 co-expression, lit1-tk-luc; 370,000 compounds, 1% hits; activation, % at 6.8 µM; Nuclear hormone receptor DAF-12 (Strongyloides stercoralis); AID 652126, 2013; HEK293 ssDAF-12/GRIP1 lit1-tk-luc reporter; % of 3 µM dafachronic acid response;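 active means activation above the mean over all tested compounds plus 3 SD, cut at about 0.9% in these data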;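 further: 0% = DMSO-only wells and 100% = 3 µM delta7-dafachronic acid wells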
AHR activator – AHR activators, primary screen, cell-based, luminescence, luciferase reporter, human; Aryl hydrocarbon receptor (Homo sapiens), P35869; AHR-responsive luciferase reporter cells; activation, % at 5 µM; 320,000 compounds, 2.5% hits; in the data active means activation above about 47%;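 further: 0% = vehicle wells and 100% = reference agonist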
Target sequence (P35869 whole entry, looked up): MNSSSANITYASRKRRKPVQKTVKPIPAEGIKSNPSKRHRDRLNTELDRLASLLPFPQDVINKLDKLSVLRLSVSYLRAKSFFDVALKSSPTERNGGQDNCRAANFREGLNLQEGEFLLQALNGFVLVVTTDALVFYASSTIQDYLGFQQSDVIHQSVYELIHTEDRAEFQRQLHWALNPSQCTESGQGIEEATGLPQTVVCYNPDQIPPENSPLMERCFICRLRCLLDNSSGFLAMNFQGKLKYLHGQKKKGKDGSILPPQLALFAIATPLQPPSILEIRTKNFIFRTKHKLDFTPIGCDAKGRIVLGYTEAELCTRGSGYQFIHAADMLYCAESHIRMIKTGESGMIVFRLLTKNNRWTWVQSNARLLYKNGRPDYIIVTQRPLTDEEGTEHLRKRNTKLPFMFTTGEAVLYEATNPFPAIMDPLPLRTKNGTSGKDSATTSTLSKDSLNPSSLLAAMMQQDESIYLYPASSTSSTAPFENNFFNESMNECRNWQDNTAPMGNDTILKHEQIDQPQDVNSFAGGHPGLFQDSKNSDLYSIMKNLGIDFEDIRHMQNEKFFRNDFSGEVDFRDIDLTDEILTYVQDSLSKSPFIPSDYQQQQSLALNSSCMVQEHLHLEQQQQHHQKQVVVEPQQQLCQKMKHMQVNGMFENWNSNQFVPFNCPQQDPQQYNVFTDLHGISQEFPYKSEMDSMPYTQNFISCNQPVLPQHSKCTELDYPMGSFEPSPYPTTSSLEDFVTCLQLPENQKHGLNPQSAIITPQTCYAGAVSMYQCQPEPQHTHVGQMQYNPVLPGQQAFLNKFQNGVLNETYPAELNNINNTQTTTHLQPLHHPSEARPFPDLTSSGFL
hcDAF12 agonist – H. contortus DAF-12 nuclear receptor activators, primary screen, cell-based, luminescence, HEK293, lit1-tk-luc reporter; HEK293 hcDAF-12 lit1-tk-luc reporter; 0% DMSO, 100% Δ7-dafachronic acid; 370,000 compounds, 1.4% hits; activation, % at 6.8 µM;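 active means activation above the mean of all tested compounds plus 3 SD, cut at about 5.5% in these data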;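 further: 100% = response to 3 µM Δ7-dafachronic acid high control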
DAX1 inh-2 – DAX1 (NR0B1) inhibitors, primary screen, cell-based, HEK293, Gal4-DAX1, luciferase luminescence; Nuclear receptor subfamily 0 group B member 1 (Homo sapiens), P51843; HEK293 Gal4-DAX1 luciferase reporter; inhibition, % at 6.75 µM; 340,000 compounds, 0.99% hits; AID 504766, 2011;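 active means inhibition above the mean over all tested compounds plus 3 SD, cut at about 4.2% in these data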;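 further: 0% = DAX1-transfected cells with DMSO and 100% = empty-vector control cells with DMSO; inhibition shows as a rise in luminescence from relieved DAX1 repression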
hgDAF-12 ag – H. glycines DAF-12 receptor agonists, primary screen, cell-based, luminescence, HEK293, GAL4 fusion, UAS-luciferase; 370,000 compounds, 1.8% hits; activation, % at 6.8 µM; HEK293 GAL4-hgDAF12 UAS-luciferase reporter, agonist luminescence; normalized to butyrate control; Nuclear hormone receptor DAF-12 (Heterodera glycines), GAL4 fusion;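 active means activation above a cutoff set at the mean of all screened compounds plus 3 SD, cut at about 10% in these data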;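 further: 0% = DMSO wells and 100% = sodium butyrate wells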
DAX1 inh confirm – DAX1 (NR0B1) inhibitors relieving SF-1 repression, confirmation, cell-based, luminescence, HEK293T, full-length DAX-1, SF-1 activated StAR promoter. HEK293T StAR-promoter luciferase reporter, SF-1/DAX-1 repression. 2,400 compounds, 87% hits. shares compounds with DAX1 inh-1. inhibition, % at 6.8 µM. AID 652134, 2013;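 active means inhibition above the average of every tested compound plus 3 SD, cut at about 3.8% in these data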;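 further: 0% = DAX-1 cells with DMSO and 100% = no DAX-1 control cells with DMSO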
SF1 mutant ctr – StAR reporter signal changes without DAX1, counter-screen for DAX1 inhibitor project, cell-based, luminescence, AF-2 mutant SF-1, transactivation; shares compounds with DAX1 inh-1; HEK293 StAR-luciferase, SF-1 AF2 mutant; inhibition, % at 6.8 µM; 2,400 compounds, 78% hits; AID 652136, 2013;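 active means inhibition above the mean of all tested compounds plus 3 SD, cut at about 3% in these data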;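 further: 0% = DAX-1 transfected cells with DMSO and 100% = cells without DAX-1 with DMSO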
LXRb hcDAF ctr – LXR agonists, Gal4 luciferase reporter, confirmation, counter-screen for hcDAF-12 agonist project, cell-based, luminescence, HEK293, H. contortus campaign | 3,400 tested, under 10 active | shares compounds with hcDAF12 agonist | activation, % at 6.8 µM | HEK293 Gal4-LXR tk-luc reporter, 24 h; normalized: DMSO 0%, positive control 100%;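 active means mean percent activation of the reporter above a cutoff set as the average over tested compounds plus their standard deviation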
hcDAF12 ag – H. contortus DAF-12 receptor agonists, confirmation, cell-based, luminescence, HEK293, lit1-tk-luc, triplicate | shares compounds with hcDAF12 agonist | HEK293 hcDAF-12 lit1-tk-luc reporter; % of Δ7-dafachronic acid response | 3,400 compounds, 61% hits | AID 743032, 2013 | activation, % at 6.8 µM;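 active means mean activation across triplicate tests above the threshold derived from the earlier primary screen, cut at about 5.5% in these data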;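 further: 0% = DMSO only wells and 100% = 3 µM Δ7-dafachronic acid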
hgDAF12 conf – H. glycines DAF-12 receptor agonists, confirmation, cell-based, luminescence, HEK293, GAL4-LBD fusion | AID 743050, 2013 | activation, % at 6.8 µM | HEK293 GAL4-hgDAF12 luciferase reporter, agonist mode; percent of butyrate response | shares compounds with hgDAF-12 ag | 3,300 compounds, 80% hits;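 active means mean activation over triplicate wells above the hit cutoff derived from the earlier primary screen, cut at about 11% in these data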;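 further: 0% = DMSO low control and 100% = 2 mM sodium butyrate high control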
LXR ag 2 – LXR agonists, Gal4 luciferase reporter, confirmation, counter-screen for hgDAF-12 agonist project, cell-based, luminescence, HEK293, H. glycines campaign; 24 h; shares compounds with hgDAF-12 ag; activation, % at 6.8 µM; 3,300 tested, under 10 active;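 active means mean activation of the triplicate above a set limit carried over from the primary screen, none filed active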
Active calls of the source: *. In the library only some 5.7% were active in any assay of this set; here they are far more common.

`COc1ccc(C(=O)/C=C/Nc2cccc(O)c2)cc1` gave DAX1 inh-1 6.0*, ssDAF12 agonist 1.2*, AHR activator 2, hcDAF12 agonist 8.2*, DAX1 inh-2 -1, hgDAF-12 ag 19*, DAX1 inh confirm 14*, SF1 mutant ctr 8.1*, LXRb hcDAF ctr 2, hcDAF12 ag 12*, hgDAF12 conf 27* and LXR ag 2 2.
`CC(C)C[C@H](NC(=O)OCC1c2ccccc2-c2ccccc21)C(=O)O` gave DAX1 inh-1 5.8*, ssDAF12 agonist 0, hcDAF12 agonist 1, DAX1 inh-2 1, hgDAF-12 ag 16*, DAX1 inh confirm 6.6*, SF1 mutant ctr 5.8*, hgDAF12 conf 12* and LXR ag 2 0.
`Cc1c(C(=O)Nc2ccccc2)csc1-c1ccccc1` gave DAX1 inh-1 6.0*, ssDAF12 agonist 1.7*, AHR activator -5, hcDAF12 agonist 8.1*, DAX1 inh-2 0, hgDAF-12 ag 20*, DAX1 inh confirm 16*, SF1 mutant ctr 5.6*, LXRb hcDAF ctr 2, hcDAF12 ag 6.5*, hgDAF12 conf 25* and LXR ag 2 1.
`Fc1ccc(Nc2ccc3ccccc3n2)c(F)c1` gave DAX1 inh-1 9.7*, ssDAF12 agonist 1.0*, AHR activator -4, hcDAF12 agonist 9.8*, DAX1 inh-2 -2, hgDAF-12 ag 15*, DAX1 inh confirm 14*, SF1 mutant ctr 9.4*, LXRb hcDAF ctr 2, hcDAF12 ag 9.4*, hgDAF12 conf 20* and LXR ag 2 1.
`CCN1CCN(c2ccc(NC(=O)c3ccco3)cc2)CC1` gave DAX1 inh-1 8.0*, ssDAF12 agonist -1, AHR activator 7, hcDAF12 agonist 4, DAX1 inh-2 1, hgDAF-12 ag 14*, DAX1 inh confirm 4.9*, SF1 mutant ctr 5.4*, hgDAF12 conf 13* and LXR ag 2 0.
CC(=O)NCc1ccc(-c2nc3ccccc3s2)cc1 was read as DAX1 inh-1 6.9*, ssDAF12 agonist -1, AHR activator 0, hcDAF12 agonist 4, DAX1 inh-2 1, hgDAF-12 ag 15*, DAX1 inh confirm 16*, SF1 mutant ctr 6.7*, hgDAF12 conf 15* and LXR ag 2 1.
Screening CC(=O)c1ccc(OCCCC(=O)NC(C)c2ccc(S(N)(=O)=O)cc2)cc1 (configuration not stated) returned DAX1 inh-1 0, ssDAF12 agonist -1, AHR activator 0, hcDAF12 agonist -1, DAX1 inh-2 2 and hgDAF-12 ag -1.
`COc1cc(-c2cc(-c3ccc(O)cc3)nc(N)c2C#N)ccc1O` gave DAX1 inh-1 -2, ssDAF12 agonist -1, AHR activator 3, hcDAF12 agonist -2, DAX1 inh-2 0 and hgDAF-12 ag -5.
For COc1ccc2c(c1)C(=O)[C@H](O)[C@@H](c1ccc(OC)c(Br)c1)O2 the results were DAX1 inh-1 0, ssDAF12 agonist -1, AHR activator 10, hcDAF12 agonist 1 and hgDAF-12 ag 1.
For Cc1ccsc1C(=O)OCC(=O)Nc1ccc(Cl)cn1 the results were DAX1 inh-1 2, ssDAF12 agonist -1, AHR activator 1, hcDAF12 agonist -3, DAX1 inh-2 1 and hgDAF-12 ag 2.
`Cc1ccc2nc(-c3ccc(F)cc3)c(Cc3ccccn3)n2c1` gave DAX1 inh-1 9.3*, ssDAF12 agonist 0, hcDAF12 agonist 8.6*, hgDAF-12 ag 14*, DAX1 inh confirm 8.1*, SF1 mutant ctr 6.7*, LXRb hcDAF ctr 0, hcDAF12 ag 1, hgDAF12 conf 11* and LXR ag 2 1.
CCN(CCO)C(=O)c1ccc2oc(Cc3ccc(Cl)cc3)nc2c1 was read as DAX1 inh-1 -1, ssDAF12 agonist -1, AHR activator -2, hcDAF12 agonist -2, DAX1 inh-2 3 and hgDAF-12 ag -1.
For Cc1ccccc1CC(=O)N1CCN(S(=O)(=O)c2cccs2)CC1 the results were DAX1 inh-1 1, ssDAF12 agonist -1, AHR activator 2, hcDAF12 agonist 0, DAX1 inh-2 0 and hgDAF-12 ag -1.
